Experimental data published in the supplement of paper PMC10849652.
About 7,900 targets were measured; listed, in parts, are those with a hit and a random draw of the rest. About 0.6% of all pairs of compound and target were hits. Values without a mark were called inactive.

What was measured:
Assay in all cases: log2 fold change, soluble protein after heating vs DMSO (PISA); higher = thermal stabilisation; K562 cells, 10 uM, 30 min; active = over 0.2 and 3.5 SD of the protein, either way, in both replicates (recomputed)
saracatinib = compound: CN1CCN(CCOc2cc(OC3CCOCC3)c3c(Nc4c(Cl)ccc5c4OCO5)ncnc3c2)CC1 [saracatinib]
How it was run: (§1)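 For each measurement, 10 μM compound was applied for 30 min to K562 cells at 2×10^6 cells/mL. Aliquots were heated for 3 min across 48°C-58°C, pooled, and extracted in PBS with 0.5% NP-40 at 4°C; the supernatant after 21,000xg for 90 min was soluble protein. This was quantified by TMTpro 16plex LC-MS/MS with channel sums equalised, and thermal stability was reported relative to control samples from duplicates, on a log2 fold-change scale.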

sotrastaurin = compound: CN1CCN(c2nc(C3=C(c4c[nH]c5ccccc45)C(=O)NC3=O)c3ccccc3n2)CC1 [sotrastaurin]
How it was run: as §1

alvocidib = compound: CN1CC[C@H](c2c(O)cc(O)c3c(=O)cc(-c4ccccc4Cl)oc23)[C@H](O)C1 [alvocidib]
How it was run: as §1

Tubastatin A = compound: CN1CCc2c(c3ccccc3n2Cc2ccc(C(=O)NO)cc2)C1 [Tubastatin A]
How it was run: as §1

[1] = compound: CNC(=O)C1=CC=CC=C1NC2=NC(=NC=C2Cl)NC3=C(C=C(C=C3)N4CCOCC4)OC
How it was run: as §1

defactinib = compound: CNC(=O)c1ccc(Nc2ncc(C(F)(F)F)c(NCc3nccnc3N(C)S(C)(=O)=O)n2)cc1 [defactinib]
How it was run: as §1

rucaparib = compound: CNCc1ccc(-c2[nH]c3cc(F)cc4c3c2CCNC4=O)cc1 [rucaparib]
How it was run: as §1

[2] = compound: CNc1nc(-c2ccc3c(N)n[nH]c3c2)cc(N2C[C@@H](C(=O)NC3CCCCC3)CC[C@H]2C)n1
How it was run: as §1

encorafenib = compound: COC(=O)N[C@@H](C)CNc1nccc(-c2cn(C(C)C)nc2-c2cc(Cl)cc(NS(C)(=O)=O)c2F)n1 [encorafenib]
How it was run: as §1

[3] = compound: COC(=O)[C@H](CCSC)NC(=O)C1=C(C=C(C=C1)NC[C@H](CS)N)C2=CC=CC=C2
How it was run: as §1

[4] = compound: COC1=CC=C(C=C1)CN2C=CC3=C2C=C(C=C3)C(=O)NO
How it was run: as §1

filanesib = compound: CON(C)C(=O)N1N=C(c2cc(F)ccc2F)S[C@@]1(CCCN)c1ccccc1 [filanesib]
How it was run: as §1

zotarolimus = compound: CO[C@H]1C[C@@H]2CC[C@@H](C)[C@@](O)(O2)C(=O)C(=O)N2CCCC[C@H]2C(=O)O[C@H]([C@H](C)C[C@@H]2CC[C@H](n3cnnn3)[C@H](OC)C2)CC(=O)[C@H](C)/C=C(\C)[C@@H](O)[C@@H](OC)C(=O)[C@H](C)C[C@H](C)/C=C/C=C/C=C/1C [zotarolimus]
How it was run: as §1

idasanutlin = compound: COc1cc(C(=O)O)ccc1NC(=O)[C@@H]1N[C@@H](CC(C)(C)C)[C@](C#N)(c2ccc(Cl)cc2F)[C@H]1c1cccc(Cl)c1F [idasanutlin]
How it was run: as §1

alisertib = compound: COc1cc(Nc2ncc3c(n2)-c2ccc(Cl)cc2C(c2c(F)cccc2OC)=NC3)ccc1C(=O)O [alisertib]
How it was run: as §1

[5] = compound: COc1cc2nc(-c3cc(F)ccc3O)nc(N[C@@H]3CNC[C@H]3C(C)(C)O)c2cc1OC
How it was run: as §1

gefitinib = compound: COc1cc2ncnc(Nc3ccc(F)c(Cl)c3)c2cc1OCCCN1CCOCC1 [gefitinib]
How it was run: as §1

[6] = compound: COc1cccc2cc(-c3nc([C@H]4CC[C@H](C(=O)O)CC4)n4ncnc(N)c34)[nH]c12
How it was run: as §1

lapatinib = compound: CS(=O)(=O)CCNCc1ccc(-c2ccc3ncnc(Nc4ccc(OCc5cccc(F)c5)c(Cl)c4)c3c2)o1 [lapatinib]
How it was run: as §1

pictilisib = compound: CS(=O)(=O)N1CCN(Cc2cc3nc(-c4cccc5[nH]ncc45)nc(N4CCOCC4)c3s2)CC1 [pictilisib]
How it was run: as §1

Chain of UniProt P62318 (P62318 whole entry, looked up): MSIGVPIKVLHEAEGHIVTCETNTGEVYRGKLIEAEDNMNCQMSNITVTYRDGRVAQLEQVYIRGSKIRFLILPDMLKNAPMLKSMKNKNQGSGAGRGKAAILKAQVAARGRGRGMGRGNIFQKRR
Chain of UniProt P08240 (P08240 whole entry, looked up): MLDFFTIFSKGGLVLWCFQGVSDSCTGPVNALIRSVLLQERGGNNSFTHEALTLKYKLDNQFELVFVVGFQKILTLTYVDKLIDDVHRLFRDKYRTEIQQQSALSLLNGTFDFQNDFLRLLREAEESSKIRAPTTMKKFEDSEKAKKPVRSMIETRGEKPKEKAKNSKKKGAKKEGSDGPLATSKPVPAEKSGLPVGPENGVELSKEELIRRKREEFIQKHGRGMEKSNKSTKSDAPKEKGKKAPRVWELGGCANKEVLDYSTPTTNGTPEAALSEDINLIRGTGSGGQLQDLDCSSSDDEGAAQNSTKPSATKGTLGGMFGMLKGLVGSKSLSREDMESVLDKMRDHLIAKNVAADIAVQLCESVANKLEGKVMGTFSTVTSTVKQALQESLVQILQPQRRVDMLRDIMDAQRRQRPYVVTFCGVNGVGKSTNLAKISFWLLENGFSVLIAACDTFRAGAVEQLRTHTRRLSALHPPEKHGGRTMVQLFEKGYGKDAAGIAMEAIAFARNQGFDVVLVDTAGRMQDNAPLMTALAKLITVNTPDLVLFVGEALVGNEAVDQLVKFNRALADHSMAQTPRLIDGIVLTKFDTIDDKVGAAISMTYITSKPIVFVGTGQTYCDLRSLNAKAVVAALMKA
Chain of UniProt Q9UQ35 (Q9UQ35 whole entry, looked up): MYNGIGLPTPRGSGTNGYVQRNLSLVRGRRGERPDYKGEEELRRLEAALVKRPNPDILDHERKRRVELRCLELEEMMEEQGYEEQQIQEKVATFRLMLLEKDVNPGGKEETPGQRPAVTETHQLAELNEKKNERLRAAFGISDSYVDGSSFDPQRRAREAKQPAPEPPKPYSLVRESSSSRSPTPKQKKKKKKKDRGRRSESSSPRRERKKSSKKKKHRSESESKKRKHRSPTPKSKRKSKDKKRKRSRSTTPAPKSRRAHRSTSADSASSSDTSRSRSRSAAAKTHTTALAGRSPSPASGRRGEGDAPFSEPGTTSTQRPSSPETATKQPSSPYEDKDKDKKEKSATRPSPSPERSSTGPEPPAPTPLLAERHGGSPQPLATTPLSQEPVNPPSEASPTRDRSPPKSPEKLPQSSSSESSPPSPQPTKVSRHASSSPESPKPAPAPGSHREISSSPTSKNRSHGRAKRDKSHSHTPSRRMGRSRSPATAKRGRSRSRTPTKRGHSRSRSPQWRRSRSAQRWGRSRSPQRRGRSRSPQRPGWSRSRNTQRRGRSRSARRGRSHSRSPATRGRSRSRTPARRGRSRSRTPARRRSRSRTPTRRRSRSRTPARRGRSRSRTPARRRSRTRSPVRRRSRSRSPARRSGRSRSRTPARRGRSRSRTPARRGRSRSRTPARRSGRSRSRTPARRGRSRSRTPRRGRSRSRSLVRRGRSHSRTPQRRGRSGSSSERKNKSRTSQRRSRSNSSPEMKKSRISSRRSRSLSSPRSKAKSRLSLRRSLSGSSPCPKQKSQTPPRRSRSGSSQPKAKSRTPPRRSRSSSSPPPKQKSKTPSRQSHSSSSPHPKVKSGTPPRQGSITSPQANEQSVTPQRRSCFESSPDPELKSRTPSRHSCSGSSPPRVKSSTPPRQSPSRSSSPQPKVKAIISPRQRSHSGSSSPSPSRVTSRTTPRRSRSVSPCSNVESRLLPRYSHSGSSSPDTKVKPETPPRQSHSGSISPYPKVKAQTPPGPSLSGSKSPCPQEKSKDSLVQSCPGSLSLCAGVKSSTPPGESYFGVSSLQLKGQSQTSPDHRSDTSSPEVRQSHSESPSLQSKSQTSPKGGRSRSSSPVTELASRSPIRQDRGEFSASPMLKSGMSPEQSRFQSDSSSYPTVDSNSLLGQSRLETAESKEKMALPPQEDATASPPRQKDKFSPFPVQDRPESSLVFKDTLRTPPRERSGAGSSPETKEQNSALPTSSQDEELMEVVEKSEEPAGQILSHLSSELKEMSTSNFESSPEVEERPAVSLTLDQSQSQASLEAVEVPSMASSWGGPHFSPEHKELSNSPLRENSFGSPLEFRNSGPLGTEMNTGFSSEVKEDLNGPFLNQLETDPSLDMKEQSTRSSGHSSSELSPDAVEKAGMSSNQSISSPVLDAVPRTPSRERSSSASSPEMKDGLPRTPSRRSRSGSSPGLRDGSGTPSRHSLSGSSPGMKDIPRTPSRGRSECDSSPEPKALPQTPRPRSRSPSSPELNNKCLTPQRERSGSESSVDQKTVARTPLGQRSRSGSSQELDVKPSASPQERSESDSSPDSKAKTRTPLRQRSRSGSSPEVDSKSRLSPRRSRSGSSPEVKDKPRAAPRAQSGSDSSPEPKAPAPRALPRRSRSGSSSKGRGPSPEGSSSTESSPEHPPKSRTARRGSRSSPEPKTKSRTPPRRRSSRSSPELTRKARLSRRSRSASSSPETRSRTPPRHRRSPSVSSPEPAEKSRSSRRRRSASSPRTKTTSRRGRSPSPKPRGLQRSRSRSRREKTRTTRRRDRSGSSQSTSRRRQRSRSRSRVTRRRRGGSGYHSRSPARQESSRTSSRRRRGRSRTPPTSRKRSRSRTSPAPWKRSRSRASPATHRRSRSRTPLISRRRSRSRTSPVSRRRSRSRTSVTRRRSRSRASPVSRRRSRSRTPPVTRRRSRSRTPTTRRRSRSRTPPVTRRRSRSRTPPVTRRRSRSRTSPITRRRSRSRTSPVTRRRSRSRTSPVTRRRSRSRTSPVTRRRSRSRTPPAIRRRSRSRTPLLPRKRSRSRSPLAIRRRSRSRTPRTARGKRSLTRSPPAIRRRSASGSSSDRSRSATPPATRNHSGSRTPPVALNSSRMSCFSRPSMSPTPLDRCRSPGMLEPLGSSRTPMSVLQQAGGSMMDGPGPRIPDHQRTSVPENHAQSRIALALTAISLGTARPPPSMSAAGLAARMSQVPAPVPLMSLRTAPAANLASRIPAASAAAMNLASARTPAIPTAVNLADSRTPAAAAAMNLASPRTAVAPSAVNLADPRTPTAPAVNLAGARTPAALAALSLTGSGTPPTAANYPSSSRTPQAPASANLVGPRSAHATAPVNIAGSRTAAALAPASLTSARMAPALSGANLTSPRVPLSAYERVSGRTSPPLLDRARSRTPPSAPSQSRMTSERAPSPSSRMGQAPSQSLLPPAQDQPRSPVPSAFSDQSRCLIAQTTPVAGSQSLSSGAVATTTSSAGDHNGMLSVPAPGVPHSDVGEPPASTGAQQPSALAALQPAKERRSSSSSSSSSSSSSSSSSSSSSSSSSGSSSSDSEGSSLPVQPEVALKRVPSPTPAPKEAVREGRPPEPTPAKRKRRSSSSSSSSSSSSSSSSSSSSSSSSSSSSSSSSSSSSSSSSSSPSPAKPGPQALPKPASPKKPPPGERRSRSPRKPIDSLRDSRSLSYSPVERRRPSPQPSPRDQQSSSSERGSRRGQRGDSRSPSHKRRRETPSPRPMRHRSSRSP
Chain of UniProt Q8IY18 (Q8IY18 whole entry, looked up): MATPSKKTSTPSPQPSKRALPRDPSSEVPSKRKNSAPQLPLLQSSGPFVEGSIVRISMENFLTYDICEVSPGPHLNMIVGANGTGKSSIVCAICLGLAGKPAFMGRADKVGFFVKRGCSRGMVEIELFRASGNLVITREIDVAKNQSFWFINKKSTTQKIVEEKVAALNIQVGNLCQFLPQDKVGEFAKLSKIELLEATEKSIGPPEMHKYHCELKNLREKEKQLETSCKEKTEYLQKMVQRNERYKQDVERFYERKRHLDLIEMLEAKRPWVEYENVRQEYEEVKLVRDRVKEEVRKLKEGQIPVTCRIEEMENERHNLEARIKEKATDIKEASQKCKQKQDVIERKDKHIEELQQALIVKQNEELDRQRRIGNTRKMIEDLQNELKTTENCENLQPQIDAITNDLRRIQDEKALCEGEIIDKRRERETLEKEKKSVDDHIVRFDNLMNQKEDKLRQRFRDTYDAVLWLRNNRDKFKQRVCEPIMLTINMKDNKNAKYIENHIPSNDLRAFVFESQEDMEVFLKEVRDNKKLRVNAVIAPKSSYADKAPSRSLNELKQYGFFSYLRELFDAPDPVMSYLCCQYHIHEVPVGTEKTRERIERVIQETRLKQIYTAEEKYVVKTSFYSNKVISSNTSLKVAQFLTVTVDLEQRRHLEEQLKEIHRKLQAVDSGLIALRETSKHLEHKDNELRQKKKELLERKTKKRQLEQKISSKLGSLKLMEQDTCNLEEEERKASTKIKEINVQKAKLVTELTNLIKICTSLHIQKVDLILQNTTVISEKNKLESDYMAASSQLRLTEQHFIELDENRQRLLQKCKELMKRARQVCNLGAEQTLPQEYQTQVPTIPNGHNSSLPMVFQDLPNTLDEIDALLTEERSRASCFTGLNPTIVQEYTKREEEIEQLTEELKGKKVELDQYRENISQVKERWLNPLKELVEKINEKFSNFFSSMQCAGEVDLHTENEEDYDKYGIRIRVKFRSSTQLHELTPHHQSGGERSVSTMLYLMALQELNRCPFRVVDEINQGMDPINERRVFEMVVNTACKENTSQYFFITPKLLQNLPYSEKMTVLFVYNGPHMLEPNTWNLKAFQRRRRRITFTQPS
Chain of UniProt Q86VD7 (Q86VD7 whole entry, looked up): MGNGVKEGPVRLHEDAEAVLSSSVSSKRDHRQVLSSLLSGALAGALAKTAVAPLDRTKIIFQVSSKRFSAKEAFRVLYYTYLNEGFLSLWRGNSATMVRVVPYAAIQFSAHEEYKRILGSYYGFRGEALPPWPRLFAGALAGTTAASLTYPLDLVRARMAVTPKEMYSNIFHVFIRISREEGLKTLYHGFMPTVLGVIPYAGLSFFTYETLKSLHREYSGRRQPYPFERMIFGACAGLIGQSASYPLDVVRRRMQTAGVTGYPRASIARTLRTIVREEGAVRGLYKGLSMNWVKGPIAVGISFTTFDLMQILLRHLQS
Chain of UniProt O60493 (O60493 whole entry, looked up): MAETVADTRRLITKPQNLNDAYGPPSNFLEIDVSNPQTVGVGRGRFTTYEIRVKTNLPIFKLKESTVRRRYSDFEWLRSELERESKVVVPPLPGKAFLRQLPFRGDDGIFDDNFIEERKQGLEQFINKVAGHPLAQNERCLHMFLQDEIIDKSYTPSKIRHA

Row | Target | log2 fold change (saracatinib) | log2 fold change (sotrastaurin) | log2 fold change (alvocidib) | log2 fold change (Tubastatin A) | log2 fold change [1] | log2 fold change (defactinib) | log2 fold change (rucaparib) | log2 fold change [2] | log2 fold change (encorafenib) | log2 fold change [3] | log2 fold change [4] | log2 fold change (filanesib) | log2 fold change (zotarolimus) | log2 fold change (idasanutlin) | log2 fold change (alisertib) | log2 fold change [5] | log2 fold change (gefitinib) | log2 fold change [6] | log2 fold change (lapatinib) | log2 fold change (pictilisib)
1 | SMC5 (UniProt Q8IY18) | -0.005 | -0.075 | 0 | -0.034 | 0.056 | -0.05 | 0.015 | -0.046 | -0.045 | -0.014 | -0.055 | 0.009 | -0.032 | -0.081 | 0.047 | 0.009 | 0.034 | 0.028 | 0.018 | 0.024
2 | SSB (UniProt P05455) | -0.001 | -0.158 | -0.123 | 0.015 | 0.016 | -0.187 | -0.031 | -0.089 | 0 | 0.042 | -0.036 | 0.049 | -0.063 | 0 | -0.046 | -0.132 | -0.016 | -0.101 | -0.031 | -0.042
3 | SNRPD3 (UniProt P62318) | 0.004 | 0.068 | 0.069 | -0.097 | 0.038 | 0.137 | 0.017 | -0.098 | -0.027 | -0.003 | -0.169 | 0.152 | -0.051 | 0.025 | -0.132 | 0.039 | -0.019 | 0.023 | 0.028 | 0.064
4 | SNX3 (UniProt O60493) | -0.086 | 0.038 | -0.016 | -0.005 | 0.018 | -0.067 | 0.081 | 0.026 | 0.194 | -0.079 | -0.049 | 0.012 | 0.022 | 0.075 | 0.074 | -0.08 | 0.01 | 0.056 | -0.026 | -0.03
5 | TAF9 (UniProt Q16594) | 0.076 | 0.021 | 0.142 | -0.023 | -0.1 | 0.016 | -0.019 | -0.065 | -0.048 | 0.103 | 0.066 | 0.109 | -0.018 | 0.056 | -0.109 | 0.024 | 0.01 | 0.019 | -0.028 | -0.017
6 | SUGP1 (UniProt Q8IWZ8) | 0.012 | -0.049 | -0.129 | 0.052 | -0.043 | -0.124 | -0.016 | -0.074 | -0.003 | -0.02 | 0.027 | -0.01 | 0 | 0.026 | -0.038 | -0.007 | 0.055 | -0.02 | -0.046 | 0.032
7 | SRPRA (UniProt P08240) | -0.001 | -0.006 | -0.014 | -0.007 | 0.033 | 0.022 | 0.116 | 0.06 | 0.019 | -0.044 | 0.008 | -0.022 | -0.005 | -0.107 | -0.005 | 0.122 | -0.032 | -0.002 | 0.013 | -0.012
8 | SRRM2 (UniProt Q9UQ35) | -0.026 | -0.048 | -0.412 (active) | 0.093 | -0.264 | -0.298 | 0.013 | -0.009 | -0.013 | 0.047 | 0.018 | 0.097 | 0.05 | 0.166 | -0.121 | -0.293 | 0.018 | 0.028 | 0.01 | 0.117
9 | SLC25A42 (UniProt Q86VD7) | 0.105 | 0.023 | 0 | -0.032 | 0.005 | 0.101 | 0.021 | 0.035 | -0.067 | 0.083 | 0.241 (active) | -0.011 | 0.058 | 0.047 | 0.012 | -0.029 | 0.063 | 0.043 | 0.084 | -0.003
